Results from PubChem BioAssay (NCI).
Compounds without any hit were thinned out: in the full panel of roughly 83,000, 20% have a hit.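 Cells were grown in 96-well plates and exposed to the test compound at a single concentration for 48 hours; results are reported as percent growth, with values below 10 considered active.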 Unmarked numbers belong to inactive results.

The molecules below were run on SF-539 CNS (assay: NCI-60 one-dose screen, 48 h (100 = growth as untreated, 0 = no growth, -100 = all killed)). Settings: 10 µM unless noted.

Structure (SMILES)	growth [%]
C[C@H](c1nc2ccc(C#N)cc2[nH]1)[C@H]1CC[C@H]2[C@@H]3CCC4=CC(=O)CC[C@]4(C)[C@H]3CC[C@]12C	62.9
O=c1cc(C(F)(F)F)c2cc(-c3cc4ccccc4c(=O)o3)c(O)cc2o1	73.3
Nc1ccc(-c2ccncc2)cc1NC(=O)N1CCCC1	90.1
COc1cccc(-c2cn3nc(-c4cn(C)c5ccccc45)sc3n2)c1	94
CC(C)(C)c1ccc(S(=O)(=O)Oc2ccc(-c3sc4cc(OS(=O)(=O)c5ccc(C(C)(C)C)cc5)ccc4c3C(=O)c3ccc(OCCN4CCCCC4)cc3)cc2)cc1	96.8
CCN(CC)CCn1c2ccc(OC)cc2c2sc3cc(O)ccc3c(=O)c21	25.3
C=C1C(=O)O[C@H]2[C@H]1CC/C(COC(=O)NCc1ccc(Cn3c(=O)sn(-c4ccc(I)cc4)c3=O)cc1)=C\CC[C@@]1(C)O[C@@H]21	98.7
O=C(Nc1nc(Cl)nc(Nc2ccc(N3CCOCC3=O)cc2)n1)c1ccc(Cl)s1	104
COc1cc(OC)c2c(=O)c3c(CC=C(C)C)cc(OC)c(O)c3oc2c1	91.4
O=S(=O)(Nc1cc(Sc2nc3ccccc3s2)c(O)c2ccccc12)c1ccc2ccccc2c1	106
Nc1cccc(-c2ccc(COc3ccc(CC4SC(=O)NC4=O)cc3)cc2)c1 (configuration not stated)	64.3
COc1ccc(-c2nc(SCC(=O)Nc3nc4ccc(C)cc4s3)[nH]c(=O)c2C#N)cc1OC	92.9
